# Reference: PubChem BioAssay (EPA / NIEHS)
# Inconclusive results are not listed. Calls of active or inactive are those of the source. Rule for the calls: active = hit-call score of the fitted dose curve at least 0.9, where 1 is the maximum; inconclusive = response in the unintended direction; inactive = score below 0.9.
# What was measured:
# [1] = target: human Beta-secretase (BACE), BACE1 (gene 23621) (UniProt P56817); assay: NVS_ENZ_hBACE: NovaScreen (NVS) Enzymatic Assay for human Beta-secretase (BACE) (AID 2283140);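 note: hits are inhibitors that reduce fluorescent substrate signal versus DMSO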
# Sequence of human Beta-secretase (BACE), BACE1 (gene 23621) (P56817 whole entry, looked up): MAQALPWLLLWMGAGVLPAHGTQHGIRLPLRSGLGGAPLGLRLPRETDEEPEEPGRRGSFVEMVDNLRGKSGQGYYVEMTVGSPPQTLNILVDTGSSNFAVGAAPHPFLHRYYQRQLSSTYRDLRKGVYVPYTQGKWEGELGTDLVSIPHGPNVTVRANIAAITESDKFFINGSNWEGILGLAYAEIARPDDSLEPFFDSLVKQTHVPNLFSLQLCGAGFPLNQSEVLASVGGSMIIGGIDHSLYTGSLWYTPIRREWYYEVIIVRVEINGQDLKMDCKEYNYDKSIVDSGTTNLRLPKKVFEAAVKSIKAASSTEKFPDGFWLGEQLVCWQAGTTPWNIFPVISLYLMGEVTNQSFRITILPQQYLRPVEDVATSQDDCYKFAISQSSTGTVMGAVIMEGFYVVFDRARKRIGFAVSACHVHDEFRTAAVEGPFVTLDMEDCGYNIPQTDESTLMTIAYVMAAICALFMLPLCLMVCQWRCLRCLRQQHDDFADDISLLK
# How it was run: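 Fluorescence intensity read-out of protease activity defines this endpoint; signal loss relative to DMSO baseline marks inhibition. Recombinant enzyme from SF9 cells, cell-free format, 1 h exposure. Single-concentration duplicate screen (25 uM) precedes concentration-series follow-up.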
# [2] = target: human Ephrin type-A Receptor 1 (EphA1), EPHA1 (gene 2041) (UniProt P21709); assay: NVS_ENZ_hEphA1: NovaScreen (NVS) Enzymatic Assay for human Ephrin type-A Receptor 1 (EphA1) (AID 2283158);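 note: activity is signal loss versus DMSO meaning EphA1 kinase inhibition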
# Sequence of human Ephrin type-A Receptor 1 (EphA1), EPHA1 (gene 2041) (P21709 whole entry, looked up): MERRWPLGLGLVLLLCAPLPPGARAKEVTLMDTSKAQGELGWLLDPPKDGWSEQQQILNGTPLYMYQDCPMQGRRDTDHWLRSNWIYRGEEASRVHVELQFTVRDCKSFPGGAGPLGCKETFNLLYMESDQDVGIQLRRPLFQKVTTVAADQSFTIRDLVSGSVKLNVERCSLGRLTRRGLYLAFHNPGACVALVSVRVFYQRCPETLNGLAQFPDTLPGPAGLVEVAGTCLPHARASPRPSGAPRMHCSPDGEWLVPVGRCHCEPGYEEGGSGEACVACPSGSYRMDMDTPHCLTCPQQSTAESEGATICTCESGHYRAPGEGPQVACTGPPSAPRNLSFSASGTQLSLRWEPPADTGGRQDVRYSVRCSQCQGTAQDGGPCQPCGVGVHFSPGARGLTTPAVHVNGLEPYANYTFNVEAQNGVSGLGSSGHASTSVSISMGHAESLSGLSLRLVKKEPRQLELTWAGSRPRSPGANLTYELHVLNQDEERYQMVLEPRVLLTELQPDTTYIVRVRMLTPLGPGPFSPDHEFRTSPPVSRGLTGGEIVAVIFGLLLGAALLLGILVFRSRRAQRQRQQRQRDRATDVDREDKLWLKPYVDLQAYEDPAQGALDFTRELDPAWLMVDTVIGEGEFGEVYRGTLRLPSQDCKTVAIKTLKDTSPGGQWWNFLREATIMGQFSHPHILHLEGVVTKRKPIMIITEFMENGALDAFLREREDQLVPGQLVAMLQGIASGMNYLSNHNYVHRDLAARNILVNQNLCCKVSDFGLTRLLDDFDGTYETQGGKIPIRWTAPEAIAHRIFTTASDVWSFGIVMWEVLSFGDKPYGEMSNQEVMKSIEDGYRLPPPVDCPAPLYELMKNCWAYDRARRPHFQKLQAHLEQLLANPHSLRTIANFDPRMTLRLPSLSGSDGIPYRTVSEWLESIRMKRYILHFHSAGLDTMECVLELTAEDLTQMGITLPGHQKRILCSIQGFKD
# How it was run: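 Biochemical kinase assay run cell-free; 1 h incubation; readout is fluorescence with mobility-shift separation of product. Concentration-response up to 50 uM for actives from a 25 uM screen.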
# [3] = target: human AKT serine/threonine Kinase 2 (AKT2), AKT2 (gene 208) (UniProt P31751); assay: NVS_ENZ_hAKT2: NovaScreen (NVS) Enzymatic Assay for human AKT serine/threonine Kinase 2 (AKT2) (AID 2283141)
# How it was run: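 Cell-free fluorescence/electrophoretic mobility shift readout of recombinant human AKT2 activity, 1 h after chemical dosing. Duplicate primary screen at 25 uM, then singleton concentration-response up to 50 uM; loss of signal versus DMSO baseline.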
# [4] = target: Glycogen synthase kinase-3 beta (Homo sapiens) (UniProt P49841); assay: NVS_ENZ_hGSK3b: NovaScreen (NVS) Enzymatic Assay for human Glycogen Synthase Kinase-3 beta (GSK3b) (AID 2283165)
# Sequence of Glycogen synthase kinase-3 beta (Homo sapiens) (P49841 whole entry, looked up): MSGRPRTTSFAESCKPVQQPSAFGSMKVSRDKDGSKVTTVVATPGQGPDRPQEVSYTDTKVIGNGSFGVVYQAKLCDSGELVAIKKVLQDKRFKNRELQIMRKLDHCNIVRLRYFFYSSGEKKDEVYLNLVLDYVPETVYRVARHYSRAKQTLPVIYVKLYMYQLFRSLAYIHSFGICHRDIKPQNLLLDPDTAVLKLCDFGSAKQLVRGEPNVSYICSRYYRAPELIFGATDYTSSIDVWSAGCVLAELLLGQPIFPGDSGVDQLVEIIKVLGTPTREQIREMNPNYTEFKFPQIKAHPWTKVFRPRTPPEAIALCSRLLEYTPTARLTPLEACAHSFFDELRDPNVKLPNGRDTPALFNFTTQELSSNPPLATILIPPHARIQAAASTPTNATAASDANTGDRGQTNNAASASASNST
# How it was run: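 Recombinant enzyme with specific fluorescent substrate, 1 h, product separated by electrophoretic mobility shift. Primary duplicate screen at 25 uM; actives (e.g. 30% inhibition) followed in singleton concentration-response to 50 uM. Signal loss fitted versus DMSO.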
# [5] = target: human Caspase 5 (CASP5), CASP5 (gene 838) (UniProt P51878); assay: NVS_ENZ_hCASP5: NovaScreen (NVS) Enzymatic Assay for human Caspase 5 (CASP5) (AID 2283137)
# Sequence of human Caspase 5 (CASP5), CASP5 (gene 838) (P51878 whole entry, looked up): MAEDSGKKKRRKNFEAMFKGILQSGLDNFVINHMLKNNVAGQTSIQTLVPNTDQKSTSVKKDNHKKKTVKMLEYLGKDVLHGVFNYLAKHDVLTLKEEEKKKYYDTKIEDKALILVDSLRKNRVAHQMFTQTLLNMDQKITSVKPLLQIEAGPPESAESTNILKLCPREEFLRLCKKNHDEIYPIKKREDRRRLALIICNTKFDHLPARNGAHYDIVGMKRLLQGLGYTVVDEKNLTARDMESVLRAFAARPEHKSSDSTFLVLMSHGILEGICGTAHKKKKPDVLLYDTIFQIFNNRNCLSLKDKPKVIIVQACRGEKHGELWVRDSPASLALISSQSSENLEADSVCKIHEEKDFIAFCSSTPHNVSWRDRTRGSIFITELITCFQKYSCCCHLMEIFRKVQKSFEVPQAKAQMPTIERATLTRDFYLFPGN
# How it was run: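 Chemicals were first tested in duplicate at 25 uM against recombinant caspase 5 from E. coli. Activity was read by fluorescence intensity 2 hours after dosing. Those passing a preset inhibition threshold were retested in singleton concentration-response up to 50 uM.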
# [6] = target: human Dual Specificity Protein Phosphatase 3 (DUSP3), DUSP3 (gene 1845) (UniProt P51452); assay: NVS_ENZ_hDUSP3: NovaScreen (NVS) Enzymatic Assay for human Dual Specificity Protein Phosphatase 3 (DUSP3) (AID 2283152);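 note: phosphatase activity of recombinant human DUSP3 on a fluorogenic substrate without cells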
# Sequence of human Dual Specificity Protein Phosphatase 3 (DUSP3), DUSP3 (gene 1845) (P51452 whole entry, looked up): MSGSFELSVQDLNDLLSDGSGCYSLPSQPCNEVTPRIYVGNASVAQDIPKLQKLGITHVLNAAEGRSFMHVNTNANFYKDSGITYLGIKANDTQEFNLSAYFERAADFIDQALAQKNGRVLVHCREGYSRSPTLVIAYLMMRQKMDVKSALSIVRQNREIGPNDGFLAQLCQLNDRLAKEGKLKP
# How it was run: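 Cell-free fluorescence-intensity enzyme activity assay with recombinant protein and substrate; loss of signal fitted relative to DMSO baseline. Primary screen in duplicate at 25 uM, actives then run in concentration series; measured 0 h after dosing.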
# [7] = target: human FYN Proto-Oncogene, Src family Tyrosine Kinase (Fyn), FYN (gene 2534) (UniProt P06241); assay: NVS_ENZ_hFyn: NovaScreen (NVS) Enzymatic Assay for human FYN Proto-Oncogene, Src family Tyrosine Kinase (Fyn) (AID 2283161)
# How it was run: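 Cell-free kinase activity read by fluorescence after mobility-shift separation of substrate and product, 1 h post-dose. Initial single concentration 25 uM in duplicate, then concentration-response follow-up; DMSO baseline.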
# [8] = target: human Colony Stimulating Factor 1 Receptor (CSF1R), CSF1R (gene 1436) (UniProt P07333); assay: NVS_ENZ_hCSF1R: NovaScreen (NVS) Enzymatic Assay for human Colony Stimulating Factor 1 Receptor (CSF1R) (AID 2283150)
# Sequence of human Colony Stimulating Factor 1 Receptor (CSF1R), CSF1R (gene 1436) (P07333 whole entry, looked up): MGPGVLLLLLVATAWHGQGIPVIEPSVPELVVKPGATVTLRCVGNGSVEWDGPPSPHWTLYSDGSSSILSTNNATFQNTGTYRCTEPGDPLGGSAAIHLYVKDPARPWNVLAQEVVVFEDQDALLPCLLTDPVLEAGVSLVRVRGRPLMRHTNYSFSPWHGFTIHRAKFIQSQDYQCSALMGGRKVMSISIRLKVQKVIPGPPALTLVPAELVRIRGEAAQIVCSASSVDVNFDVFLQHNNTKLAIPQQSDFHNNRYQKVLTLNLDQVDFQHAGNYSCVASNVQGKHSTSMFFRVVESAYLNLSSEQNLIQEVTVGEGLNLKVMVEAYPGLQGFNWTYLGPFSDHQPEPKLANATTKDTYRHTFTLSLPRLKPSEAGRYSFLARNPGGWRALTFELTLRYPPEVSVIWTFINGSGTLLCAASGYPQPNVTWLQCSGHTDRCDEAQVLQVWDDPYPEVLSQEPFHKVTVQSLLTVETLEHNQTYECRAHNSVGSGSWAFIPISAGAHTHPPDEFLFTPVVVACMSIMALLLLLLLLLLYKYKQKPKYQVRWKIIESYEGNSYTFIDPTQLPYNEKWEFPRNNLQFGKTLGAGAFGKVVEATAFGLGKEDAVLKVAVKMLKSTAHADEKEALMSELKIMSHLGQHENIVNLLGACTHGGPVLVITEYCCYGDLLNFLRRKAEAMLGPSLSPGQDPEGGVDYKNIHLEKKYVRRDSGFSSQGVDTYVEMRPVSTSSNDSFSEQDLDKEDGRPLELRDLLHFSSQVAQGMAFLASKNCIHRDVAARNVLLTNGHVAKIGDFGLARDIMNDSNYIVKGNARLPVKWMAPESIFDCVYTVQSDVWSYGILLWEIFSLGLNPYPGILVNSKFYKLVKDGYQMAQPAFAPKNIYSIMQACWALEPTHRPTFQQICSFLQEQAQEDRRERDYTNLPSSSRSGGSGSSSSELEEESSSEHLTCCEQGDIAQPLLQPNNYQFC
# How it was run: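 Compounds screened in duplicate at 25 uM, then concentration-response (top 50 uM) for those passing threshold such as 30% inhibition; recombinant CSF1R activity measured 1 h post-dosing via fluorescent substrate/product mobility-shift separation, loss of signal versus DMSO.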
# [9] = target: human Elastase, ELANE (gene 1991) (UniProt P08246); assay: NVS_ENZ_hElastase: NovaScreen (NVS) Enzymatic Assay for human Elastase (AID 2283153)
# How it was run: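 Concentration-response to 50 uM max, run singly for chemicals passing a threshold (e.g., 30% inhibition) in a duplicate 25 uM single-point screen. Neutrophil-derived human elastase, absorbance read-out of enzyme activity at 1.5 h; DMSO baseline.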
# [10] = target: human Esterase Plasma (ES), BCHE (gene 590) (UniProt P06276); assay: NVS_ENZ_hES: NovaScreen (NVS) Enzymatic Assay for human Esterase Plasma (ES) (AID 2283157)
# Sequence of human Esterase Plasma (ES), BCHE (gene 590) (P06276 whole entry, looked up): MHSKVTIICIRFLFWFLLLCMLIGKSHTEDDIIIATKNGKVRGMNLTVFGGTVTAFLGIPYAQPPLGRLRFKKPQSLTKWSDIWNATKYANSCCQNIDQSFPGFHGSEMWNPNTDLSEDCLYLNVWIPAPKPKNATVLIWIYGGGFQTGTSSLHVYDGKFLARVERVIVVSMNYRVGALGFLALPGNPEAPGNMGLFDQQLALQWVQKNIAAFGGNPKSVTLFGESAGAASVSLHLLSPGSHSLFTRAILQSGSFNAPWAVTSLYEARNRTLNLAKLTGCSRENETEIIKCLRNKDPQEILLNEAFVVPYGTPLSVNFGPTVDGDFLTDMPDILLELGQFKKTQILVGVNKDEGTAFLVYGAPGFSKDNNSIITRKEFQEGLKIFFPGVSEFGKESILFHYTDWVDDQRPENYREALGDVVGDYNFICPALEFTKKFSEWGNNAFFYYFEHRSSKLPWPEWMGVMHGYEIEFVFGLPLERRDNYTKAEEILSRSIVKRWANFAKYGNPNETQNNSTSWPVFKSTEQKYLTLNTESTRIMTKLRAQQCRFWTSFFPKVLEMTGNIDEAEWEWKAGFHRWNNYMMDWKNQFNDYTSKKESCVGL
# How it was run: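 Screening ran at 25 uM in duplicate, followed by singleton concentration series reaching 50 uM for actives. Human plasma protein, colorimetric detection, 0.25 h exposure, DMSO negative control.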
# [11] = target: human Ephrin type-B Receptor 2 (EphB2), EPHB2 (gene 2048) (UniProt P29323); assay: NVS_ENZ_hEphB2: NovaScreen (NVS) Enzymatic Assay for human Ephrin type-B Receptor 2 (EphB2) (AID 2283156)
# How it was run: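 Compounds were first tested in duplicate at 25 uM, with hits rerun singly in concentration series up to 50 uM. Enzyme activity on fluorescent substrate was read at 1 h by mobility-shift separation, scored as signal loss relative to DMSO.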
# [12] = target: human Caspase 8 (CASP8), CASP8 (gene 841) (UniProt Q14790); assay: NVS_ENZ_hCASP8: NovaScreen (NVS) Enzymatic Assay for human Caspase 8 (CASP8) (AID 2283146)
# How it was run: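 The primary screen tested compounds in duplicate at a single 25 uM concentration, with actives followed up in concentration series. Activity of recombinant (E. coli) protease was measured by fluorescence 1 h post-dose, as signal loss against DMSO.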
# [13] = target: human AKT serine/threonine Kinase 1 (AKT1), AKT1 (gene 207) (UniProt P31749); assay: NVS_ENZ_hAKT1: NovaScreen (NVS) Enzymatic Assay for human AKT serine/threonine Kinase 1 (AKT1) (AID 2283138)
# Sequence of human AKT serine/threonine Kinase 1 (AKT1), AKT1 (gene 207) (P31749 whole entry, looked up): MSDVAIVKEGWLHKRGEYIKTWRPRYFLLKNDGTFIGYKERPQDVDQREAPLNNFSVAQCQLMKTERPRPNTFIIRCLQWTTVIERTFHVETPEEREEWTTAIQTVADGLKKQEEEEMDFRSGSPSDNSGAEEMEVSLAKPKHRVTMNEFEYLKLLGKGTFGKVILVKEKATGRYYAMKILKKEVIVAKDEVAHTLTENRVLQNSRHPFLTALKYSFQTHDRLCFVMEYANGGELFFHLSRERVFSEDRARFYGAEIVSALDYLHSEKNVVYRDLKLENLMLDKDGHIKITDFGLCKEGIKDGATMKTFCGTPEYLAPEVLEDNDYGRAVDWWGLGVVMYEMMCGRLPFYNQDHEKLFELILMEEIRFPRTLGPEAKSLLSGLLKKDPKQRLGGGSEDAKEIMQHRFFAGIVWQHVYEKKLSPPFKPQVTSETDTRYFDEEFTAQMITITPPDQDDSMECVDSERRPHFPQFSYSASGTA
# How it was run: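 Compounds were first tested in duplicate at 25 uM, and those passing a threshold such as 30% inhibition were run in concentration-response to a maximum of 50 uM. Enzyme activity was measured after 1 h by fluorescence following substrate/product mobility-shift separation.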
# [14] = target: human Aurora Kinase A - serine/threonine-protein Kinase 6 (AurA), AURKA (gene 6790) (UniProt O14965); assay: NVS_ENZ_hAurA: NovaScreen (NVS) Enzymatic Assay for human Aurora Kinase A - serine/threonine-protein Kinase 6 (AurA) (AID 2283142)
# Sequence of human Aurora Kinase A - serine/threonine-protein Kinase 6 (AurA), AURKA (gene 6790) (O14965 whole entry, looked up): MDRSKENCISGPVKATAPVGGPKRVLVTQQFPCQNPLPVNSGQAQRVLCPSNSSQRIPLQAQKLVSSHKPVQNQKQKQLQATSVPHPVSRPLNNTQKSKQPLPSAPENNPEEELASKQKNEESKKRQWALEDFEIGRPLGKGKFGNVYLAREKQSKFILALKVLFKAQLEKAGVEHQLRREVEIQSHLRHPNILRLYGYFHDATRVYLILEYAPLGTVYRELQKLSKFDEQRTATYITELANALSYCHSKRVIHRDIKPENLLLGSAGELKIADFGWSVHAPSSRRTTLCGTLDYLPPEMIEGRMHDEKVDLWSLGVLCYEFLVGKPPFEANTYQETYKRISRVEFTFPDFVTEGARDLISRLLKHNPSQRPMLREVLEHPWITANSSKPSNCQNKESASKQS
# How it was run: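 Recombinant human AurA activity read by fluorescence after mobility-shift separation of product from substrate; 1 hour incubation. Chemicals first run in duplicate at 25 uM, then concentration series to 50 uM if over threshold; fitted relative to DMSO.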
# [15] = target: Protein deacetylase HDAC6 (Homo sapiens) (UniProt Q9UBN7); assay: NVS_ENZ_hHDAC6: NovaScreen (NVS) Enzymatic Assay for human Histone Deacetylase 6 (HDAC6) (AID 2283164)
# How it was run: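 Concentration-response runs up to 50 uM followed a duplicate 25 uM single-point screen. Deacetylase activity of recombinant human HDAC6 read by fluorescence after 1 h, with mobility-shift separation of substrate and product; DMSO as baseline.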
# [16] = target: human Casein Kinase 1-delta (CK1D), CSNK1D (gene 1453) (UniProt P48730); assay: NVS_ENZ_hCK1D: NovaScreen (NVS) Enzymatic Assay for human Casein Kinase 1-delta (CK1D) (AID 2283148)
# How it was run: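 Recombinant human CK1-delta, cell-free; fluorescent substrate with electrophoretic mobility-shift separation of product, read 1 h after dosing. Single 25 uM duplicate screen, then concentration-response up to 50 uM; loss of signal vs DMSO.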
smiles,measurement,setting,value
O=C(O)C(F)(F)C(F)(F)C(F)(F)C(F)(F)C(F)(F)C(F)(F)F,AC50,[1],18.6 µM (active)
CCCCCCCCC(=O)NCc1ccc(O)c(OC)c1,outcome,[2],inactive
CC(C)(OO)c1ccccc1,outcome,[3],inactive
same,outcome,[4],inactive
Nc1cccc2ccccc12,AC50,[5],45.2 µM (active)
same,AC50,[6],17 µM (active)
NC(=O)O,outcome,[7],inactive
Cn1sc(Cl)cc1=O,outcome,[5],inactive
same,outcome,[1],inactive
same,outcome,[8],inactive
same,outcome,[9],inactive
same,outcome,[10],inactive
O=C(O)C(Cl)(Cl)Cl,outcome,[11],inactive
Nc1cccc(Cl)c1,outcome,[2],inactive
COP(=S)(OC)Oc1ccc(S(=O)(=O)N(C)C)cc1,AC50,[6],7.43 µM (active)
same,AC50,[10],20 µM (active)
COc1cccc(C=O)c1,outcome,[2],inactive
COP(=S)(OC)Oc1cc(Cl)c(Cl)cc1Cl,AC50,[6],11.8 µM (active)
same,outcome,[2],inactive
O=c1[nH]c(=O)[nH]c(=O)[nH]1,outcome,[12],inactive
C=CC(=O)OCCCCCC(C)C,outcome,[13],inactive
CCN1CCC2(CC1)COc1cc3c(cc12)N(C(=O)c1ccc(-c2ccc(-c4nnc(C)o4)cc2C)cc1)CC3,AC50,[1],28.3 µM (active)
same,AC50,[10],28.3 µM (active)
CC(Br)C(=O)O (centres undefined),outcome,[2],inactive
CC(C)(C)CC(C)(C)c1ccc(O)cc1,outcome,[4],inactive
NC(=S)Nc1ccccc1,AC50,[2],41.6 µM (active)
CCC(=O)C(CC(C)N(C)C)(c1ccccc1)c1ccccc1 (centres undefined),outcome,[13],inactive
same,AC50,[10],15.6 µM (active)
O=C(Nc1ccc2[nH]ccc2c1)c1cc2cc(F)ccc2n1Cc1cccc(F)c1,outcome,[1],inactive
O=C1C2(Cl)C3(Cl)C4(Cl)C(Cl)(Cl)C5(Cl)C3(Cl)C1(Cl)C5(Cl)C24Cl (centres undefined),outcome,[5],inactive
same,outcome,[1],inactive
same,outcome,[14],inactive
same,outcome,[15],inactive
same,outcome,[4],inactive
Cc1ccccc1N,outcome,[4],inactive
CC(C)CCCCCCOC(=O)c1ccccc1C(=O)OCCCCCCC(C)C,AC50,[1],8.09 µM (active)
Nc1ncc([N+](=O)[O-])s1,AC50,[5],9.06 µM (active)
same,AC50,[6],2.36 µM (active)
CCCCCCCCc1ccc(O)cc1,outcome,[5],inactive
same,outcome,[16],inactive
same,outcome,[8],inactive
same,outcome,[4],inactive
COc1cc2c(cc1OC)[C@@]13CCN4CC5=CCO[C@H]6CC(=O)N2[C@H]1[C@H]6[C@H]5C[C@H]43,AC50,[1],6.44 µM (active)
same,outcome,[2],inactive
